# JMJD2A Tudor inh: qHTS Assay for Inhibitors of JMJD2A-Tudor Domain. AlphaScreen JMJD2A-Tudor / H3K4me3 peptide binding. AID 504339, 2011. Lysine-specific demethylase 4A (Homo sapiens), O75164. Potency, µM (doses to about 114 µM), most hits filed as inhibitors. 390,000 tested, 4.4% active; also: nearly all actives have a fitted effect of over 50% in size
# Target sequence (O75164 whole entry, looked up, the tested form may be a part): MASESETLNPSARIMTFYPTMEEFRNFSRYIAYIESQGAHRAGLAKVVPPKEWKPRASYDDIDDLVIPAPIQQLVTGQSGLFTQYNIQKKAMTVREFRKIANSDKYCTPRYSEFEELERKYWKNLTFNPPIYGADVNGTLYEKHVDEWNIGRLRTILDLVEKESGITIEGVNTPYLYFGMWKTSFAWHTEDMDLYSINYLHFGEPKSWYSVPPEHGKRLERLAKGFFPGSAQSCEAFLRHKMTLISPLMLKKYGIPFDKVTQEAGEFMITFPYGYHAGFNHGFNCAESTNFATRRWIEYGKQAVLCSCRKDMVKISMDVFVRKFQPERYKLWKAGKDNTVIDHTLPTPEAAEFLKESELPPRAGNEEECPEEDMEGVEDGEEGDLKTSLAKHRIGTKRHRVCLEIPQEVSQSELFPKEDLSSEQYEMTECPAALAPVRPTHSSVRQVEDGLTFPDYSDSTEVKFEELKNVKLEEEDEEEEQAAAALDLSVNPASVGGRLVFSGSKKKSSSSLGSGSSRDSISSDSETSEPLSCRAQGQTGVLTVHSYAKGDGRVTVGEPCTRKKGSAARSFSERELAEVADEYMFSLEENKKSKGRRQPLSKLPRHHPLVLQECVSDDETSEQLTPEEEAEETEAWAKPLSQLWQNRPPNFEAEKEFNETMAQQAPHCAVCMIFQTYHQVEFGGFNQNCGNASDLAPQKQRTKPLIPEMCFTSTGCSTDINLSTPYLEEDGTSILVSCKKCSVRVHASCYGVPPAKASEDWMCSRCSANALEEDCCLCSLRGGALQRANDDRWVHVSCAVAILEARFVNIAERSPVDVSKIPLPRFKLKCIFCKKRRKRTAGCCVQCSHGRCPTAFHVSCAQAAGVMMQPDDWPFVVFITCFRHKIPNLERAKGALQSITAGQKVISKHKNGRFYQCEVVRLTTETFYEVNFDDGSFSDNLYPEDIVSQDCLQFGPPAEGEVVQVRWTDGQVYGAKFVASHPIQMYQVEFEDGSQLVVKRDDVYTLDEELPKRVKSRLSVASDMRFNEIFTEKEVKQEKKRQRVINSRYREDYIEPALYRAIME
# BAZ2B block: qHTS Assay for Inhibitors of BAZ2B. AlphaScreen BAZ2B-H3K14Ac peptide displacement. Potency, µM (highest dose often 114 µM), most hits filed as inhibitors. 360,000 tested, 4.4% active; also: nearly all actives have a fitted effect of over 60% in size
#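 AlphaScreen luminescence quantifies BAZ2B engagement of H3K14Ac peptide; the protein and biotinylated peptide are both at 50 nM final, buffer PBS pH 7.4 with 0.01% Tween-20, all steps at room temperature.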
# Sfp inh: qHTS Assay for Inhibitors of Bacillus subtilis Sfp phosphopantetheinyl transferase (PPTase) | Potency, µM, actives largely listed as inhibitors | Biochemical Sfp PPTase activity, qHTS | 4'-phosphopantetheinyl transferase ffp (Bacillus subtilis), Q9F4F7 | 310,000 tested, 3.5% active;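 also: the enzyme is Sfp with the accession as filed and its product quenches rhodamine fluorescence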
#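 Step 1, compound plus 15 nM Sfp-PPTase, 15 min, room temperature. Step 2, add rhodamine-CoA (5 uM) and BHQ-2-YbbR (12.5 uM). Step 3, read 525/598 nm fluorescence at 0 and 30 min.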
# PLK1 PBD block: qHTS for Inhibitors of PLK1-PDB (polo-like kinase 1 - polo-box domain): Primary Screen; AID 720504, 2013; 360,000 tested, 2.8% active; Plk1 PBD binding of FITC phosphopeptide, fluorescence polarization; Serine/threonine-protein kinase PLK1 (Homo sapiens), P53350; Potency, µM, actives largely listed as inhibitors; also: series mostly up to about 57 µM; nearly all actives have a fitted effect of over 65% in size
# G9a inh: qHTS Assay for Inhibitors of Histone Lysine Methyltransferase G9a | Histone-lysine N-methyltransferase EHMT2 (Homo sapiens), Q96KQ7 | G9a H3K9 monomethylation, AlphaScreen, 2 h | Potency, µM (doses to about 102 µM), hits mostly inhibitors | 350,000 tested, 8.8% active; also: nearly all actives have a fitted effect of over 75% in size
#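 AlphaScreen read-out: biotin-H3K9 peptide (500 nM) methylation by 20 nM enzyme with 20 uM SAM, 2 h at room temperature after 15 min compound preincubation; anti-monomethyl H3K9 antibody plus donor/acceptor beads, 10 min dark.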
# HP1b binding inh: HTS for Inhibitors of HP1-beta Chromodomain Interactions with Methylated Histone Tails; Chromobox protein homolog 1 (Homo sapiens), P83916; AlphaScreen HP1-beta / biotin-H3K9me3 peptide binding; Potency, µM (series often up to 114 µM), hits mostly inhibitors; 390,000 tested, 0.56% active; AID 540317, 2011; also: nearly all actives have a fitted effect of over 70% in size
#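 Compound inhibition of the preformed complex between 50 nM HP1-beta and 50 nM biotinylated H3K9me3 peptide was read by AlphaScreen. Buffer was PBS pH 7.4 with 0.01% Tween-20. Incubations ran 30 min at room temperature, with 10 ug/mL donor/acceptor beads.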
# Hits are given with their value; i = inactive; ? = inconclusive; nt = no result shown; [ ] = dose if it differs, or a comment. Sampled rows, rich in hits. Any-hit rate of the full collection: about 12%. Calls follow the shape of the dose curve; as a rule, active = well fitted curve in the direction sought with a large enough effect; inconclusive = small, poorly fitted or top-dose-only effect, or another doubt; inactive = no such curve, though single readings can be large; an effect the other way counts as inactive or inconclusive.
SMILES,JMJD2A Tudor inh,BAZ2B block,Sfp inh,PLK1 PBD block,G9a inh,HP1b binding inh
CN(C)c1ccc(C(CNS(=O)(=O)c2ccc3ccccc3c2)N2CCOCC2)cc1 (stereo not given),?,50.1µM,nt,i,i[0.501 µM],?
N#CC1(c2ccccc2)CCC(=O)N1c1ccccc1 (stereo not given),i,i,i,i,i,i
COc1ccc(OC)c(NC(=O)CSc2nnc(CNC(=O)c3ccco3)o2)c1,i[11.4 µM],i,i,30µM,i,i
Nc1cc(Br)cc2c1[nH]c(=O)c1ccccc12,nt,nt,nt,i,nt,nt
COc1cc(NC(=S)NC(=O)CCc2ccccc2)cc(OC)c1,i,i,i,i,nt,i
N=c1ccn2c(n1)OC1C(O)[C@@H](CO)O[C@H]12 (stereo not given in full),i,nt,nt,nt,nt,i
O=C(CCCCl)NC(=S)Nc1ccc(CN2CCOCC2)cc1,i,i,i,i,50.1µM,i
Cc1cccc(C)c1NC(=O)C(c1cccc2ccccc12)n1c(=O)c(-c2cc3ccccc3[nH]2)nc2ccccc21 (stereo not given),nt,nt,nt,i,nt,nt
CN(C)CCN1C(=O)C2C(C(=O)Nc3cc(Cl)cc(Cl)c3)C3C=CC2(O3)C1C(=O)NC1CCCCC1 (stereo not given),i,i,i,i,i[12.7 µM],i
Nc1ccc(NC(=O)c2cccc(C(=O)Nc3ccc(N)cc3Cl)c2)c(Cl)c1,i,i,i,i,i[2.33 µM],i
O=S(=O)(NCCCCCNS(=O)(=O)c1ccccc1)c1ccccc1,i[11.4 µM],i,i,29.9µM,?,i
c1ccc(CNc2ccc(N3CCOCC3)cc2)cc1,45µM,nt,nt,nt,nt,?
CC1CCc2c(sc(/N=C/c3cccnc3)c2C(N)=O)C1 (stereo not given),i,i,50µM,?,i[12.7 µM],i
Cc1ccc2c(c1)NC(=O)c1cccc([N+](=O)[O-])c1CO2,nt,i,i,nt,50.1µM,nt
COc1ccccc1CNC(=O)C1CCN(S(=O)(=O)c2ccc3c(c2)NC(=O)CO3)CC1,i,i,i,i,i,i
O=C(CN1CCN(Cc2ccccc2)CC1)Nc1cccc(Cl)c1Cl,nt,nt,nt,i,nt,nt
CCCNS(=O)(=O)c1ccc2nc(NC(=O)c3ccc(F)cc3)sc2c1,50.1µM,i,nt,nt,1.41µM,?
COc1ccc(CNC2CC(C)N(C)CC2C)cc1OC (stereo not given),i,i,i,i,i,i
Oc1ccccc1C1C=C(c2ccc3c(c2)OCO3)NC(c2ccc(Br)cc2)N1 (stereo not given),i,nt,nt,nt,nt,i
CN(CC(=O)Nc1c(Cl)cccc1Cl)C(=O)c1ccc2ccccc2n1,i,i,nt,i,i,i
Cc1c(NC(=S)NC(=O)c2sc3ccccc3c2Cl)cccc1C(=O)O,?,50.1µM,i,i,4.47µM,i
CN(C)c1ccc(C(CNC(=O)c2ccc(C(C)(C)C)cc2)N2CCCC2)cc1 (stereo not given),44.7µM,28.2µM,nt,nt,15.8µM,?
Cc1ccc(NC(=O)COC(=O)c2sccc2C)cc1S(=O)(=O)N1CCOCC1,i,i,i,i,50µM,i
CCCOc1ccc(C(=O)NCc2cccnc2)cc1,i,i,i,i,i[12.7 µM],i
O=C(NNc1c2ccccc2nc2ccccc12)c1ccc(O)cc1O,40µM,20µM,i,i,?,?
SMILES,JMJD2A Tudor inh,BAZ2B block,Sfp inh,PLK1 PBD block,G9a inh,HP1b binding inh
O=C1NC(c2ccccc2Cl)Nc2ccccc21 (stereo not given),i,i,i,i,i,i
CCOC(=O)c1c(C)[nH]c(C(=O)OC)c1CCC(=O)OC,i,?,i,i,i[12.7 µM],i
CCN(CC(=O)NCc1ccc(Cl)cc1)C(=O)COc1cccc(C(F)(F)F)c1,i,i,nt,i,i,i
O=C1C(=O)N(c2ccccn2)C(c2ccc(Br)cc2)/C1=C(/O)c1ccc(Br)cc1 (stereo not given),i,i,i,i,45µM,i
C=CCC1=C/C(=C\c2c(N)n3nc(CC(=O)N4CCCC4)sc3nc2=O)C=C(OC)C1=O,i,79.4µM,i,i,i[0.0925 µM],i
CC(C)CNc1nc(C#N)nc(Nc2ccccc2)n1,i,nt,nt,nt,nt,nt
CCCCCCCCN1C(=O)[C@H](CC(=O)NCCCC)C[C@@]2(C(=O)OC)CC(C)(C)CC=C12,nt,nt,nt,i,nt,nt
CCN1CCN(Cc2ccc(NC(=O)c3cc(NC(=O)c4cncc(-c5cccs5)c4)cc(OC)c3)cc2C(F)(F)F)CC1,45µM,35µM,?,i,50µM,?
CCN(CC)S(=O)(=O)c1ccc(N2CCOCC2)c(NC(=O)CN2C(=O)NC(C)(c3ccccc3)C2=O)c1 (stereo not given),i,i,nt,i,16µM,i
